D3 ag = activates the human D3 dopamine receptor; P35462; max activation, %; D3R DiscoveRx beta-arrestin cells, luminescence, 90 min; actives 0.58% (n = 410,000); in the data active = max activation above about 30%
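Cells at 1500/well, incubated overnight, then treated with pinned compounds (dopamine as control) for 90 min at 37 degrees C. DiscoveRx reagent added for 30 - 60 minutes at room temperature; luminescence read.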
D1 antagonist = antagonists of human D1 dopamine receptor; P21728; HEK293 TREx D1 cells, calcium flux, dopamine EC80; stronger effect = lower value; activity change, negative = inhibition, % at 10 µM; actives 3.2% (n = 360,000); AID 504652; in the data active = activity change below about -30%
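Tetracycline-induced HEK293 Trex D1 cells, force-coupled to calcium, dye-loaded; compounds added and read 180 s, then EC80 dopamine added and calcium flux tracked kinetically another 180 s.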
ERG-DNA inh = blocks human ERG Ets domain binding to DNA; actives 0.028% (n = 370,000); fluorescence polarization, His-ERG Ets domain / labelled DNA; P11308; Potency, µM (titrated, usually from 76.9 µM), most hits filed as inhibitors; active = well fitted inhibition curve with a large enough effect in the polarisation, with a control signal flat; inconclusive = small, poorly fitted or top-dose-only effect, or effect the other way, or a change in a side signal; inactive = no such curve, though single readings can be large or run the other way; the % refers to the polarisation;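 note: polarization taken with two DNA probes labelled with fluorescein and Texas red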
Target sequence (P11308 whole entry, looked up, the tested form may be a part): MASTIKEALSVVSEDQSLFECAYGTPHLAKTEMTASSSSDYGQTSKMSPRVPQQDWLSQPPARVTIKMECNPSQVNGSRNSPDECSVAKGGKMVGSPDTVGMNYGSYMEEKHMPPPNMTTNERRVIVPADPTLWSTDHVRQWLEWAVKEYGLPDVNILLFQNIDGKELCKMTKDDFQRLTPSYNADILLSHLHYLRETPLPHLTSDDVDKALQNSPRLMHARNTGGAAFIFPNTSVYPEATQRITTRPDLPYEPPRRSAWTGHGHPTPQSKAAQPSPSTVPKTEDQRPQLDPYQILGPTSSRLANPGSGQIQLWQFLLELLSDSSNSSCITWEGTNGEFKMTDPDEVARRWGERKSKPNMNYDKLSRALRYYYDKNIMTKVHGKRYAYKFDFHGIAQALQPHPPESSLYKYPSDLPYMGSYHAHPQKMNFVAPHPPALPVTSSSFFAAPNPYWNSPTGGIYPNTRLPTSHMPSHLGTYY
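His-tagged ERG Ets domain (1 uM in the protein solution; 300mM KCl, 50mM Tris-HCl, 1mM EDTA, 1mM DTT, pH 7.5) received compound, then a probe mix of 5 nM fluorescein-DNA and 100nM Texas-615-DNA. Fluorescence polarization was read for both dyes.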
D1 agonist = activates the human D1 dopamine receptor; P21728; HEK293 T-REx D1 cells, calcium flux, agonist mode; activation, % at 2 µM; actives 1% (n = 360,000); AID 504660; in the data active = activation above about 30%
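Agonism was scored from calcium flux recorded over 180 s (1 read/s) after pintool compound addition, following a 10-cycle baseline. Cells were inducible force-coupled HEK293 TREx D1, plated overnight at 30 C and loaded with no-wash calcium dye.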
DRD3 antagonist = D3 dopamine receptor (human) antagonism; D3R cells, DiscoveRx beta-arrestin luminescence, antagonist mode; stronger effect = lower value; actives 2.5% (n = 360,000); AID 652054; P35462; max response, negative = inhibition, %; in the data active = max response below about -50%; inconclusive = no clear call, values can overlap the other calls
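Cells plated overnight at 1500 cells/well, then exposed to library compounds with dopamine controls for 90 minutes at 37 degrees C. DiscoveRx reagent added for 30–60 minutes at room temperature; luminescence read, quantitative HTS format.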
D1 PAM = potentiators of human D1 dopamine receptor. P21728. HEK293 TREx D1 cells, calcium flux, dopamine EC20 potentiation. potentiation, % at 10 µM. actives 0.036% (n = 360,000). AID 504651; in the data active = potentiation above about 30%
Numbers stand for hits; 0 = inactive; ? = inconclusive; - = no result shown. Rows were chosen to be rich in hits. Some 6.1% of all compounds tested hit in one or more screens of this group.

SMILES | D3 ag | D1 antagonist | ERG-DNA inh | D1 agonist | DRD3 antagonist | D1 PAM
CC(=O)Nc1cccc(-c2cc(N3CCN(CCO)CC3)n3nccc3n2)c1 | 37 | - | - | - | 0 | -
O=C(COc1cc(O)c2c(=O)cc(-c3ccccc3)oc2c1)c1cccc([N+](=O)[O-])c1 | 0 | 0 | 0 | 0 | 0 | 0
COc1ccc(-c2noc(N3CCC(C(=O)Nc4ccccc4OC)CC3)n2)cc1 | 0 | -34.1 | 0 | 0 | 0 | 0
O=C(c1cc(-c2cccc(Cl)c2)on1)N1CCCC1 | 0 | 0 | 0 | 0 | 0 | 0
Cc1cccc2cc(C#N)c(N3CCOCC3)nc12 | 0 | 0 | 0 | 0 | 0 | 0
N#CC1=C2SCN(C3CCCCC3)CN2C(=O)CC1c1ccc(Cl)cc1 (stereo not given) | 0 | -60.2 | 0 | 0 | - | 0
COc1cccc(-c2csc(-c3c(N)c(C(=O)c4ccccc4)n4ccccc34)n2)c1 | 0 | 0 | 0 | 0 | - | 0
Cc1c(O)ccc(/C(Cc2ccc3ccccc3n2)=N\O)c1O | 0 | -31 | 0 | 0 | 0 | 0
CCSc1nc2ccccc2c(OCc2ccc(Cl)cc2)c1C(=O)OC | 0 | 0 | 0 | 0 | - | 0
COc1ccc(-c2csc(NC(=O)C3CCN(c4ncnc5sc(C)c(C)c45)CC3)n2)cc1OC | 47 | 0 | 0 | 0 | 0 | 0
Cc1c(C)n(Cc2ccc(Cl)cc2)c2ccc(C(=O)NCCN3CCOCC3)cc12 | 0 | -38 | 0 | 0 | 0 | 0
CCn1nc(C(=O)Nc2ccc3nc(C)sc3c2)c2ccccc2c1=O | 0 | 0 | 0 | 0 | -86 | 0
C#CCOCCOCCOCCNc1nc(N2CCN(C(=O)CCCCCCCCCCNC(=O)[C@H](CCCCN)n3cc(CCO)nn3)CC2)nc(N2CCN(C(=O)CCCCCCCCCCNC(=O)[C@H](CCCCN)n3cc(C[C@@H](C)CC)nn3)CC2)n1 | 0 | 0 | 0 | 70 | 0 | 0
O=C(CCc1ccccc1Cl)Nc1cccc(S(=O)(=O)N2CCCC2)c1 | 0 | -32 | 0 | 0 | 0 | 0
CCOC(=O)c1cnc2c(C)cc(C)cc2c1Nc1ccccc1OCC | 0 | 0 | 0 | 0 | - | 0
COc1ccc(F)cc1C(=O)C1CCCN(C(=O)CSc2ccccn2)C1 (stereo not given) | 0 | 0 | 0 | 0 | 0 | 0
Cc1ccc(-c2csc3nc[nH]c(=O)c23)cc1C | 0 | 0 | 0 | 0 | 0 | 0
CC(=O)Nc1ccc(N2CCc3c(C)c(C#N)c4nc5ccccc5n4c32)cc1 | - | 0 | - | 47 | - | 0
COc1ccccc1NC(=O)CSc1nnc(NC(=O)c2ccco2)s1 | 0 | 0 | 0 | 0 | 0 | 0
Cc1ccc(C(=O)OCC(=O)NNC(=O)COc2ccc(Cl)cc2)c(O)c1 | 0 | 0 | 0 | 0 | 0 | 0
Cc1ccc(CN2CCN(/N=C/c3cc([N+](=O)[O-])ccc3Cl)CC2)cc1 | 0 | 0 | 0 | 0 | -61 | 0
CN(C)S(=O)(=O)N(CC(=O)Nc1ccccc1)c1ccccc1 | 0 | 0 | 0 | 0 | -54 | 0
COc1ccc(Br)cc1C1CC(=O)N2CN(Cc3ccccc3)CSC2=C1C#N (stereo not given) | 0 | -31.1 | 0 | 0 | 0 | 0
CCOC(=O)C1CCN(C(=O)COC(=O)c2ccc3c(c2)C(=O)N(c2ccc(OCC)cc2)C3=O)CC1 | 0 | 0 | 0 | 0 | 0 | 0
O=C1Nc2ccc(Br)cc2C12NNc1ccccc1O2 (stereo not given) | 0 | 0 | 0 | 33 | 0 | 0
SMILES | D3 ag | D1 antagonist | ERG-DNA inh | D1 agonist | DRD3 antagonist | D1 PAM
COc1ccccc1C(CNC(=O)CNC(=O)c1ccccc1Cl)N1CCCC1 (stereo not given) | 0 | -45 | 0 | 0 | 0 | 0
C=CCn1cc([N+](=O)[O-])nc1C | 0 | -31 | 0 | 0 | 0 | 0
Cc1ccc(S(=O)(=O)Nc2ccccc2[N+](=O)[O-])cc1 | 0 | - | - | - | 0 | -
CCOc1ccccc1/C=C/c1onc(C)c1S(=O)(=O)N1CCC(C(=O)NC(C)(C)C)CC1 | 0 | 0 | 0 | 0 | ? | 0
C=CCn1c(C)c(/C=C/c2cc[n+](C)cc2)c2ccccc21 | 0 | 0 | 0 | 0 | 0 | 0
CCCCn1nnnc1C(c1cc2ccccc2o1)N1CCCC1 (stereo not given) | 0 | - | - | - | 0 | -
Cc1ccc(C(=O)Nc2ccccc2Sc2ccccc2)cc1 | 0 | 0 | 0 | 0 | ? | 0
Nc1c(C(=O)Nc2ccccc2)sc2nc3c(c(-c4ccco4)c12)CCC3 | 0 | 0 | 0 | 0 | -60 | 0

Source: PubChem BioAssay (National Center for Advancing Translational Sciences (NCATS))
